The values below come from PubChem BioAssay (Tox21).

Unmarked numbers belong to inactive results. Results filed as inconclusive are left out. The source made the active and inactive calls. Unless noted, the call rests on the fitted dose curve; in most records, active means well fitted curve in the direction sought with a large enough effect in the repeat runs; inconclusive means weak or mixed curves; inactive means no such curve, though single readings can be large; an effect the other way counts as inactive or inconclusive.

The nature of assay [1]: qHTS assay to identify small molecule agonists of the TGF-beta/Smad signaling pathway - cell viability counter screen (AID 1346829). Further: top concentration of the series differs between compounds; nearly all actives have a fitted effect of over 45% in size. The procedure, abridged:
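Compound-treated SBE-bla HEK 293T cells (5 hr, 37 C) were assessed for viability with CellTiter-Glo in parallel with the reporter read.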

Assay [2] can be described thus: qHTS assay to identify small molecule agonists of the TGF-beta/Smad signaling pathway (AID 1346859; active means well fitted activation curve with a large enough effect in the signal ratio in the repeat runs, not every such curve was filed as active; the % refers to the signal ratio; further: series mostly up to about 77 µM). In a few lines:
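After overnight seeding, SBE-bla HEK 293T cells are dosed with compounds in DMSO and kept 5 hr at 37 C, 5% CO2. LiveBLAzer-type FRET substrate is then applied for 2 hr at room temperature.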

Assay [3] in a line: Human pregnane X receptor (PXR) small molecule agonists, qHTS cell viability counter screen (AID 1346977). Further: nearly all actives have a fitted effect of over 50% in size. The procedure, abridged: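 Viability counter screen: CellTiter-Fluor signal in PXR-Luc HepG2 cells, 24hr compound exposure, 37C, 5% CO2.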
Assay [4] in a line: Caspase-3/7 induction in HepG2 cells by small molecules, qHTS assay (AID 1346978). Further: nearly all actives have a fitted effect of over 15% in size. The procedure, abridged:
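Wild-type HepG2 cells, 2,000/well, settled 5 hr at 37 C and 5% CO2, then compound-treated for 17 hr; caspase-3/7 activity read by luminescent Caspase-Glo 3/7 after 30 min at room temperature.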

Assay [5] in a line: Caspase-3/7 induction in CHO-K1 cells by small molecules, qHTS cell viability counter screen (AID 1346979). Further: nearly all actives have a fitted effect of over 35% in size. In a few lines:
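Viability readout by fluorescence (CellTiter-Fluor) on wild-type CHO-K1 cells exposed for 16hr at 37C and 5% CO2 to compounds delivered in DMSO; reagent incubated 1hr before reading.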

The nature of assay [6]: Caspase-3/7 induction in CHO-K1 cells by small molecules, qHTS assay (AID 1346980). Further: nearly all actives have a fitted effect of over 15% in size. In a few lines:
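Wild-type CHO-K1 cells exposed to compounds for 17hr at 37 C, 5% CO2. Caspase-3/7 activity then measured by Caspase-Glo 3/7 luminescence after 30min at room temperature.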

Assay [7] can be described thus: Caspase-3/7 induction in HepG2 cells by small molecules, qHTS cell viability counter screen (AID 1346981). Further: series mostly up to about 92 µM; nearly all actives have a fitted effect of over 30% in size. In a few lines:
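Cell viability is measured as a cytotoxicity counter screen alongside the Caspase-Glo 3/7 readout in identical wells. Wild-type HepG2 cells are treated with test compounds for 16 hr at 37 C before CellTiter-Fluor addition and a 1-hr incubation.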

For assay [8], the target named is Nuclear receptor subfamily 1 group I member 2 (Homo sapiens) (UniProt O75469). Kind of assay: Human pregnane X receptor (PXR) small molecule agonists, qHTS assay (AID 1346982). Further: nearly all actives have a fitted effect of over 35% in size. In a few lines:
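Cells: HepG2 stably carrying PXR-Luc. Medium held 5% charcoal-stripped FBS. Compounds in DMSO added after 5 hr plating, incubated 24 hr, then luminescence quantified with ONE-Glo.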

For assay [9], the target named is Cytochrome P450 2D6 (Homo sapiens) (UniProt P10635). Description: Cytochrome P450 Family 2 Subfamily D Member 6 (CYP2D6) small molecule antagonists: luciferase reporter qHTS assay (AID 1671196). Further: nearly all actives have a fitted effect of over 50% in size. Further: potency means the concentration at half of the fitted maximal effect. On activity change, negative = inhibition: series mostly up to about 120 µM. The procedure, abridged: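 Enzyme and proluciferin substrate were first combined with test chemical for 10 min at room temperature. Adding NADPH regeneration solution started a 1 h reaction, stopped with luciferin detection reagent and read by luminescence 20 min later.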

For assay [10], the target named is Cytochrome P450 2C9 (Homo sapiens) (UniProt P11712). Description: Cytochrome P450 Family 2 Subfamily C Member 9 (CYP2C9) small molecule antagonists: luciferase reporter qHTS assay (AID 1671198). Further: series mostly up to about 120 µM; nearly all actives have a fitted effect of over 50% in size. In a few lines: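 P450-Glo proluciferin substrate with CYP2C9 enzyme; 10 min RT preincubation, then NADPH regeneration 1 h at 37C; luciferin detection reagent 20 min RT, luminescence in relative luminescence units.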

The target in assay [11] is Cytochrome P450 1A2 (Homo sapiens) (UniProt P05177). Description: Cytochrome P450 Family 1 Subfamily A Member 2 (CYP1A2) small molecule antagonists: luciferase reporter qHTS assay (AID 1671199). Further: series mostly up to about 120 µM; nearly all actives have a fitted effect of over 50% in size. In a few lines:
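Compounds were incubated with CYP1A2 and a luminogenic proluciferin substrate for 10 min at room temperature before the reaction was started with NADPH regeneration solution. After 1 h, detection reagent was added and light output, proportional to CYP activity, was recorded.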

The target of assay [12] is Voltage-gated inwardly rectifying potassium channel KCNH2 (Homo sapiens) (UniProt Q12809). Description: Human Ether-a-go-go-Related Gene (hERG) channel small molecule antagonists: fluorescence cell-based qHTS assay (AID 1671200). The procedure, abridged: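 Thallium served as the potassium surrogate; its influx into dye-loaded U2OS cells carrying the channel was measured by fluorescence over 2 min.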

Assay [13] has as its target Cytochrome P450 3A4 (Homo sapiens) (UniProt P08684). Kind of assay: Cytochrome P450 Family 3 Subfamily A Member 4 (CYP3A4) small molecule antagonists: luciferase reporter qHTS assay (AID 1671201). In a few lines:
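Relative luminescence units after 20 min with luciferin detection reagent served as read-out. Beforehand, CYP3A4 turned over a proluciferin substrate for 1 h at room temperature with NADPH regeneration, following 10 min compound preincubation.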

For assay [14], the target named is Nuclear receptor subfamily 1 group I member 2 (Rattus norvegicus) (UniProt Q9R1A7). Kind of assay: Rat pregnane X receptor (rPXR) activation by small molecules, qHTS assay (AID 1346983). Further: nearly all actives have a fitted effect of over 20% in size. The settings on record: rPXR luciferase reporter cells, One-Glo luminescence, 24 h; max activation: hits give high values. The procedure, abridged: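 Cell-based rPXR activation assay: rPXR cells, 2,000 per well, rested 5hr at 37 C, then exposed to compounds in DMSO for 24 hr at 37 C. Luciferase activity read by One-Glo luminescence after 30 min at room temperature.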

The target in assay [15] is Nuclear receptor subfamily 1 group I member 2 (Homo sapiens) (UniProt O75469). Description: CYP3A4 induction through human pregnane X receptor (PXR) by small molecules, qHTS assay (AID 1346984). Further: nearly all actives have a fitted effect of over 40% in size. The procedure, abridged:
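Quantitative HTS in DPX-2 cells, i.e. HepG2 transfected with PXR response element and CYP3A4-promoter luciferase. Compounds in DMSO incubated 24hr at 37C; then P450-Glo CYP3A4 substrate, 3uM final, 3hr; One-Glo luminescence.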

For assay [16] the target is unchanged. Description: Human pregnane X receptor (PXR) activation by small molecules, qHTS assay (AID 1346985). Further: nearly all actives have a fitted effect of over 40% in size. The procedure, abridged: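 DPX-2 cells (HepG2 co-transfected with a PXR response element and a CYP3A4-promoter luciferase construct) were seeded at 2,000 per well, rested 5 hr at 37C, then exposed to DMSO-dissolved compounds for 24 hr. Activation was read as luciferase luminescence.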

The target in assay [17] is Cytochrome P450 2C19 (Homo sapiens) (UniProt P33261). Description: Cytochrome P450 Family 2 Subfamily C Member 19 (CYP2C19) small molecule antagonists: luciferase reporter qHTS assay (AID 1671197). Further: nearly all actives have a fitted effect of over 65% in size. Further: potency means the concentration at half of the fitted maximal effect. On activity change, negative = inhibition: series mostly up to about 120 µM. The procedure, abridged:
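P450-Glo CYP2C19 screening system; proluciferin substrate; DMSO compound stocks; 10 min RT preincubation; NADPH regeneration, 1 h at 37C; luciferin detection reagent, 20 min RT; luminescence as RLU.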

For assay [18], the target named is Thyrotropin-releasing hormone receptor (Homo sapiens) (UniProt P34981). Kind of assay: qHTS assay to identify small molecule antagonists of the thyrotropin-releasing hormone receptor (TRHR) signaling pathway (AID 1346877; active means well fitted inhibition curve with a large enough effect in the repeat runs, not every such curve was filed as active; further: series mostly up to about 51 µM). The procedure, abridged: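 Antagonism is measured as suppression of the calcium response to 1 nM TRH in TRHR-HEK293 cells that have been dye-loaded for 2 h at 37 °C after overnight plating. Each compound is tested at 15 concentrations in triplicate.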
On the % scale 0 is the no-effect control and ±100 the full control effect.

Chain of Cytochrome P450 2D6 (Homo sapiens) (P10635 whole entry, looked up): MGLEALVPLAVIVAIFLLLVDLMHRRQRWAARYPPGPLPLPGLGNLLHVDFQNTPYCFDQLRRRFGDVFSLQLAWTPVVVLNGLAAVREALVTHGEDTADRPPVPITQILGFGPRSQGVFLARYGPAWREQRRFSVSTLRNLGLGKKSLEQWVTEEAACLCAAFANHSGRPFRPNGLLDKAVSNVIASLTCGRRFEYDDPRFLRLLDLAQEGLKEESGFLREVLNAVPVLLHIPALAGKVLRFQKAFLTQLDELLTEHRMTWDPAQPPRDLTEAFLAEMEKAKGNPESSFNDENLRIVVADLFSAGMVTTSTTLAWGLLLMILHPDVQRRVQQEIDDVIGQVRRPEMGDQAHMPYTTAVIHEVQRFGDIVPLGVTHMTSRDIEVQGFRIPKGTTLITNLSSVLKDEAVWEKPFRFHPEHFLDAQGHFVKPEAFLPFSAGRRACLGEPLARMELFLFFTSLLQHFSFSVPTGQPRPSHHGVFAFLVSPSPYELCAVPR
Chain of Cytochrome P450 1A2 (Homo sapiens) (P05177 whole entry, looked up): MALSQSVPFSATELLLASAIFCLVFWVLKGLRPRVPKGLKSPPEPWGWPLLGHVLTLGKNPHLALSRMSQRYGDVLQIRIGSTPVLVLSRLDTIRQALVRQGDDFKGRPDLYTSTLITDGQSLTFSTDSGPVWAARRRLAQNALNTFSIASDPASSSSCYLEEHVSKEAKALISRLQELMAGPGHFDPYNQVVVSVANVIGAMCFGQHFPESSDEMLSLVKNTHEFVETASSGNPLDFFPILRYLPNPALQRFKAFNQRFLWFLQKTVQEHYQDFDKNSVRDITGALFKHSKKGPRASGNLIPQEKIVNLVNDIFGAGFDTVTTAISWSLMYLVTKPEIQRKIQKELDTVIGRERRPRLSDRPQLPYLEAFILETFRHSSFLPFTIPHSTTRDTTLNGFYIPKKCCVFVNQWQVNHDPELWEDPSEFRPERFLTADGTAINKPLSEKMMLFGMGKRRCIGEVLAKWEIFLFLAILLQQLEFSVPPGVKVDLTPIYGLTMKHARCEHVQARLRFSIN
Chain of Cytochrome P450 2C19 (Homo sapiens) (P33261 whole entry, looked up): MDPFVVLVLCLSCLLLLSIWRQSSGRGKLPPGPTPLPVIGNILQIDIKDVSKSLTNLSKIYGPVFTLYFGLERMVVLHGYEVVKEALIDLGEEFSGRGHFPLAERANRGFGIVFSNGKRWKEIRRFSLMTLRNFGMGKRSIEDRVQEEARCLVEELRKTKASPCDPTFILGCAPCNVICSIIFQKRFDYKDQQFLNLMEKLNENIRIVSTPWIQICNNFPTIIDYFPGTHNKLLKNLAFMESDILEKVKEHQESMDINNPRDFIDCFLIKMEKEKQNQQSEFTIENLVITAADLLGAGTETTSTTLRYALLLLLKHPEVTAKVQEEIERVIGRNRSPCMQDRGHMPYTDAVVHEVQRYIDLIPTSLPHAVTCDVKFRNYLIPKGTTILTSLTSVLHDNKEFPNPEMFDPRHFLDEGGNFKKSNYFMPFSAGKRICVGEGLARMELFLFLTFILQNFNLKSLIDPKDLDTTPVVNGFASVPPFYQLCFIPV
Chain of Nuclear receptor subfamily 1 group I member 2 (Homo sapiens) (O75469 whole entry, looked up): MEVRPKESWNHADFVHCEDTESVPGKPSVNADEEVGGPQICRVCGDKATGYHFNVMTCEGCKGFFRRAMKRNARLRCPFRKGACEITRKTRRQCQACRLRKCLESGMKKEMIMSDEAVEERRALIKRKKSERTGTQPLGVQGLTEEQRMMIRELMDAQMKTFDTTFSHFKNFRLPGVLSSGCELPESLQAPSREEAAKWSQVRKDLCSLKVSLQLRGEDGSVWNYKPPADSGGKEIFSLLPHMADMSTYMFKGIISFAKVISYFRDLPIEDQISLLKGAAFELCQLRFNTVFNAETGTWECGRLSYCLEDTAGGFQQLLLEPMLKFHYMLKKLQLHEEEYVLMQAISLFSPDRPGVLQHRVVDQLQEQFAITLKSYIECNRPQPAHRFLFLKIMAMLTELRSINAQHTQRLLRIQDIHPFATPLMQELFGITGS
Chain of Cytochrome P450 3A4 (Homo sapiens) (P08684 whole entry, looked up): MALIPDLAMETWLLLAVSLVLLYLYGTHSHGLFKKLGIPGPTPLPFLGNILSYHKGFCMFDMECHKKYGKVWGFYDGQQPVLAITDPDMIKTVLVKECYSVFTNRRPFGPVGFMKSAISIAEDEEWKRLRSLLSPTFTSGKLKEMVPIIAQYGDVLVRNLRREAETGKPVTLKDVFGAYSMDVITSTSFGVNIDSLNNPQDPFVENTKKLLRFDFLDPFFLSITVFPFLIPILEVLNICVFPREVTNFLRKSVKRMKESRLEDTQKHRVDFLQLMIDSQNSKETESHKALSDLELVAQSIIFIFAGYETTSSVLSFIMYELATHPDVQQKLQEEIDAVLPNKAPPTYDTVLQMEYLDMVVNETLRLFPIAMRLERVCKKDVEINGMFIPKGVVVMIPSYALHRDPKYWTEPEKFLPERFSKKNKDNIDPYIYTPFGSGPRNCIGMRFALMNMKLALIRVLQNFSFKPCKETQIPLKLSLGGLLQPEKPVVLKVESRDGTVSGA
Chain of Cytochrome P450 2C9 (Homo sapiens) (P11712 whole entry, looked up): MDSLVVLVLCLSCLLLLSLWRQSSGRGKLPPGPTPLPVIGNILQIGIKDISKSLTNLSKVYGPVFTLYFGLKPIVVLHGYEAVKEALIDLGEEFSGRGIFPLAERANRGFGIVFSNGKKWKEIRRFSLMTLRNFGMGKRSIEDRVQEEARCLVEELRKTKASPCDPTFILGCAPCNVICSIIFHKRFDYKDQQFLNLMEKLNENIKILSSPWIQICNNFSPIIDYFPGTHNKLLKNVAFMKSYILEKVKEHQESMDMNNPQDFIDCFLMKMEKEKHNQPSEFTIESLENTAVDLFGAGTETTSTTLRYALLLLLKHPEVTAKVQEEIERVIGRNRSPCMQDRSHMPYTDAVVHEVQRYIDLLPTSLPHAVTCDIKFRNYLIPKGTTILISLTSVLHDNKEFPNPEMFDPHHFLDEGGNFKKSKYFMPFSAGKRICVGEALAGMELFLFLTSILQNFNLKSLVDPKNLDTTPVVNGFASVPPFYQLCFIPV
Chain of Voltage-gated inwardly rectifying potassium channel KCNH2 (Homo sapiens) (Q12809 whole entry, looked up): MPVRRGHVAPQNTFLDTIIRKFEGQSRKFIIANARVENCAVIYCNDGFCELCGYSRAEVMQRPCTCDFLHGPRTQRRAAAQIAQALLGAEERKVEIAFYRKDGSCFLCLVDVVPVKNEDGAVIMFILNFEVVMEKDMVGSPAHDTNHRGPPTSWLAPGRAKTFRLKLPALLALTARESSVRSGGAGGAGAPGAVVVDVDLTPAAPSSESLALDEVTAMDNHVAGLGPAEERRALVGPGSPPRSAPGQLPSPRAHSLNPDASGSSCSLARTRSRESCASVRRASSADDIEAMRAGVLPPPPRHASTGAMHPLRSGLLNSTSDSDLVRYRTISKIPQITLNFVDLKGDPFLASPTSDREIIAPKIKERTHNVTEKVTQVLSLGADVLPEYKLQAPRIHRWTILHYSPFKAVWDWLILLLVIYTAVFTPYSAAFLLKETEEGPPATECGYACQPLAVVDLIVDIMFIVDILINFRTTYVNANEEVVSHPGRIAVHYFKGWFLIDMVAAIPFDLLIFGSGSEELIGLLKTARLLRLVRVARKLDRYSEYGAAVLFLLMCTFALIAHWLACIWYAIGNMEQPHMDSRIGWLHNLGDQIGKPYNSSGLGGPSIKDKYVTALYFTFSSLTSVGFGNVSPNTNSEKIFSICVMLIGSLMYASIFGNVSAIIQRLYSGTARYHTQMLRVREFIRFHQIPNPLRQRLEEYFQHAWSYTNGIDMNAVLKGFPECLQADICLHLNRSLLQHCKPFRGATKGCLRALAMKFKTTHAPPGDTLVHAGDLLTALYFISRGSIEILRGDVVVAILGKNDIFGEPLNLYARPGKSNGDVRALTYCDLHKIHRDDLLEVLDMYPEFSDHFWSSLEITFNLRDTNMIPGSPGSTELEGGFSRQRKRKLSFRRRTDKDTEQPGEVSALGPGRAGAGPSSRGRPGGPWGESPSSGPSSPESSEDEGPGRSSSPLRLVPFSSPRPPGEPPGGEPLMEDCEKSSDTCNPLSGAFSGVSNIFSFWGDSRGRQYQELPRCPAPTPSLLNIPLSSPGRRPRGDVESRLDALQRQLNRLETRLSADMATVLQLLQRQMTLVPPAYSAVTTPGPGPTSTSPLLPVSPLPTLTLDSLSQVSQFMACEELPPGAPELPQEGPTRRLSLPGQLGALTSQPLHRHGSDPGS
Chain of Nuclear receptor subfamily 1 group I member 2 (Rattus norvegicus) (Q9R1A7 whole entry, looked up): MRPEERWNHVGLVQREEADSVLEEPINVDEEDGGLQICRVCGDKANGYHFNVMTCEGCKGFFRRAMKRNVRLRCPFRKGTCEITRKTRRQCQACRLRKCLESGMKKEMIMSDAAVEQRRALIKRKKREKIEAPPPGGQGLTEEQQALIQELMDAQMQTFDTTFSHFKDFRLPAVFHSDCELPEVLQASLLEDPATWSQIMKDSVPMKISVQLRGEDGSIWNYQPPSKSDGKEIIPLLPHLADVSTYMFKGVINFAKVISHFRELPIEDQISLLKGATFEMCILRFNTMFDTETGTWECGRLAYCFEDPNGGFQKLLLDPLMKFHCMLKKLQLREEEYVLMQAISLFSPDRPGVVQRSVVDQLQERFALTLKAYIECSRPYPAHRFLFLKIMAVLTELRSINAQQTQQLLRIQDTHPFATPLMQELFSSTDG
Chain of Thyrotropin-releasing hormone receptor (Homo sapiens) (P34981 whole entry, looked up): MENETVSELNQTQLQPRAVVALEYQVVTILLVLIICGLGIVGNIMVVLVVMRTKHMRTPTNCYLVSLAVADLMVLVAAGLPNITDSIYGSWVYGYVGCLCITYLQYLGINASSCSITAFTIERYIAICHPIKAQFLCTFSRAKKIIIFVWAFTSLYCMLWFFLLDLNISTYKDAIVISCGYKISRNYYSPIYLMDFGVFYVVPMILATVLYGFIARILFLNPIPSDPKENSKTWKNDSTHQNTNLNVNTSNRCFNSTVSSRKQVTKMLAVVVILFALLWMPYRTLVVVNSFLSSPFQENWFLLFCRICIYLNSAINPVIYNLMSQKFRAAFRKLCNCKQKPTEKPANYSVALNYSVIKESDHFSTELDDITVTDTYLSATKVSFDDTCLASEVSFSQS

Regarding `O=C1CC[C@H](C(=O)N2CCCCC2)N1`, the compound was called inactive in assay [1], in assay [2], in assay [4] and in assay [6]. Moreover, the Potency entry in assay [3], in assay [5], in assay [7], in [8], in assay [9] and in [10] was “inactive” in each case. Moreover, the Potency result in assay [11], in assay [12] and in assay [13] was “inactive” in each case.

Turning to `O=C(Nc1cccc(C2=NCCN2)c1)Nc1cccc(C2=NCCN2)c1`, the activity change, negative = cytotoxicity in assay [1] is -14.4% [at 15.8 µM]; in assay [3], 1.2% [at 19 µM]; in assay [5], 4% [at 19 µM]; in assay [7] it was 2.76% [at 19 µM]. The activation in [2] was 0.662% [at 15.8 µM]; in [8] it was -0.413% [at 19 µM]. For the same compound, the caspase activation in [4] is -0.792% [at 19 µM]. Also, the caspase-3/7 activation in assay [6] is 0.277% [at 19 µM]. For the same compound, in assay [14], the max activation is -0.171%. Also, in assay [15], the compound was classed as inactive. Moreover, the Potency entry in [16] was “inactive”. The Potency in assay [9] is 16.9 µM (active). The activity change, negative = inhibition in assay [17] is -6.53% [at 23.6 µM]; in assay [10], 0.456% [at 23.6 µM]; in assay [11] it was 12% [at 23.6 µM]; in assay [12], 4.21% [at 15.8 µM].

For the compound `Cc1nc(C)nc(N2C[C@@H](C)N(c3ccnc([C@@H](C)O)n3)[C@@H](C)C2)n1`, the result in assay [1], in assay [2], in assay [4] and in [6] was inactive. The Potency result in assay [3], in assay [5], in assay [7], in assay [8], in assay [9] and in assay [17] was “inactive” in each case. The Potency entry in assay [10], in assay [11], in assay [12] and in [13] was “inactive” each time.

Regarding `Cc1ccccc1C`, the result in [1], in [2], in assay [4] and in [6] was inactive. In addition, the Potency entry in [3], in [5], in assay [7], in assay [8], in assay [9] and in assay [10] was “inactive” in each case. Also, in assay [12], the Potency result is “inactive”. In addition, the Potency in assay [17] is 81.7 µM (active).

On to `CC(C)CCCC(C)CC=O` (stereo not given), for which the result in [1], in assay [2], in [18], in assay [4] and in [6] was inactive. For the same compound, the Potency result in assay [3], in assay [7], in [9], in assay [11], in [12] and in assay [13] was “inactive” throughout. Moreover, in assay [17], the Potency was 79.6 µM (active).

Regarding `C=C(C)C(=O)OC`, the call in assay [1], in assay [2], in assay [4] and in assay [6] was inactive. Besides, the Potency result in assay [3], in assay [5], in assay [7], in assay [8], in assay [9] and in [10] was “inactive” each time. Moreover, the Potency entry in [11], in assay [12] and in assay [13] was “inactive” each time.

Consider `O=c1cc(O)c(Cl)c[nH]1`, for which the call in assay [1], in [2], in assay [4], in assay [6] and in [15] was inactive. The Potency entry in assay [3], in [5], in assay [7], in assay [8], in [16] and in [9] was “inactive” each time. Besides, the Potency entry in assay [17], in [10], in assay [11] and in assay [12] was “inactive” in each case. The max activation in assay [14] was -3.03%.

Take `CCCCCCCCCCCCCCCCI`: the activity change, negative = cytotoxicity is 0.0425% [at 15.8 µM] in assay [1], 1.52% [at 19 µM] in [3], 4.85% [at 19 µM] in [5] and 7.09% [at 19 µM] in assay [7]. The activation in [2] was 1.65% [at 15.8 µM]; in [8], 0.718% [at 19 µM]. Moreover, in assay [4], the caspase activation was 0.99% [at 19 µM]. Further, the caspase-3/7 activation in assay [6] is -0.405% [at 19 µM]. The activity change, negative = inhibition in assay [9] is -2.1% [at 23.6 µM]; in assay [17] it was -28.1% [at 23.6 µM]; in assay [10] it was -1.09% [at 23.6 µM]; in assay [11], -13.6% [at 23.6 µM]; in assay [12], 0.683% [at 15.8 µM]; in assay [13] it was -0.102% [at 23.6 µM].
